Consider 60 molecules from PubChem BioAssay AID493191 (Broad Institute, 2011).

Each structure is given as a SMILES string. Out of some 1,300 compounds screened, about 330 (25%) were called active. A selection follows. Entries with a potency or affinity are not part of this list. A number with no mark means an inactive call. No rule for the calls is given here.

The assay in a line: growth inhibition of MALME3 cells – cell-based, CellTiter-Glo, cherry-picked, orthogonal assay for MITF inhibitor project, dose response (AID 493191). To be noted: MALME3 melanoma viability, CellTiter-Glo luminescence, 24 h; series mostly up to 35 µM; activity change, negative = inhibition: at the top concentration. In general terms: ATP-based viability assays read luminescence as a measure of living cells.
For the molecule `CCOc1ccc(-c2noc(CCC(=O)O)n2)cc1`, the “activity change, negative = inhibition” value was 6.15%.

With `CCOc1ccc(NC(=O)c2ccc3snnc3c2)cc1`, the “activity change, negative = inhibition” value is -0.985%.

Take `Cc1nc(NC(=O)/C=C/c2ccccc2)n[nH]1`: the “activity change, negative = inhibition” value is -19.5%.

Regarding `O=C(Nc1ccc(Cl)cc1)OCc1ccccn1`, the “activity change, negative = inhibition” value was -5.39%.

Take `O=C(CCCCl)NC(=S)Nc1ccc(N2CCOCC2)cc1`: the “activity change, negative = inhibition” value is -1.17%.

Regarding `O=C(Nc1ccc(N2CCOCC2)cc1)c1cnsn1`, the “activity change, negative = inhibition” value was -6.28%.

Take `COc1ccc(C(=O)Nc2ccc3ccccc3c2)cc1OC`: the “activity change, negative = inhibition” value was -2.8%.

Take `O=C(Nc1ccc2ncccc2c1)c1ccccc1Br`: the “activity change, negative = inhibition” value is 4.58%.

As for `O=C(Nc1ccc2c(c1)OCCO2)c1coc2ccccc2c1=O`, the “activity change, negative = inhibition” value is 0.549%.

For `Brc1cccc(/C=N/Nc2nn[nH]n2)c1`, the “activity change, negative = inhibition” value is -7.17%.

Turning to `CCN(CC)CC(=O)Nc1scc2c1c(=O)oc1ccccc12`, the “activity change, negative = inhibition” value was 10.3%.

On to `Cc1ccc(Nc2nnc(-c3ccccc3N)o2)cc1C`, for which the “activity change, negative = inhibition” value is 6.17%.

In the case of `C=CCOc1ccc(/C=C/C(C)=N\O)cc1`, the “activity change, negative = inhibition” value is -2.54%.

`O=C(c1cc2ccccc2oc1=O)N(Cc1ccccc1)C1CCS(=O)(=O)C1` (stereo not given): the “activity change, negative = inhibition” value was 3.46%.

For the molecule `COc1ccc(C(=O)NCC(=O)c2ccccc2)cc1`, the “activity change, negative = inhibition” value is -1.09%.

Turning to `NCCN1C(=O)S/C(=C\c2ccc3c(c2)OCO3)C1=O`, the “activity change, negative = inhibition” value was -23.1%.

As for `CC(C)S(=O)(=O)c1csc(C(=O)Nc2ccc(F)cc2)c1N`, the “activity change, negative = inhibition” value is -5.06%.

As for `O=C(NCc1ccc2c(c1)OCO2)c1cc(=O)[nH]c2ccccc12`, the “activity change, negative = inhibition” value is 3.43%.

As for `CN(C)c1ccc(NC(=S)c2ccccn2)cc1`, the “activity change, negative = inhibition” value was -23.9%.

For the molecule `N/C(=N\OC(=O)c1ccc(Cl)cc1Cl)c1ccncc1`, the “activity change, negative = inhibition” value is 1.53%.

As for `Cc1ccc(-n2nnnc2Sc2nc([N+](=O)[O-])nn2C)c(C)c1`, the “activity change, negative = inhibition” value is -5.23%.

In the case of `Cc1ccc(-n2cc(CNCCCn3cccn3)c(-c3cccc(C)c3)n2)cc1`, the “activity change, negative = inhibition” value is -48%.

On to `C=C1C(=O)O[C@@]23[C@H]1CC[C@@H](C)[C@@H]2CC[C@@]1(C)O[C@@H]31`, for which the “activity change, negative = inhibition” value is 5.34%.

As for `Cc1ccc(C2CC(C(F)(F)F)n3nc(C(=O)NCc4c(C)nn(C)c4C)c(Cl)c3N2)cc1` (stereo not given), the “activity change, negative = inhibition” value was -6.98%.

Regarding `Cn1c(/C=C/c2ccc(Cl)cc2)nc2ccccc2c1=O`, the “activity change, negative = inhibition” value was 3.09%.

For the molecule `COc1cccc(-c2csc3ncnc(Sc4nnnn4C)c23)c1`, the “activity change, negative = inhibition” value is -4.63%.

`Cc1ccc(-c2noc(CN3CCCCC3)n2)cc1`: the “activity change, negative = inhibition” value is 3.33%.

Regarding `C=CCn1cccc(C(=O)Nc2ccc(C)c(Cl)c2)c1=O`, the “activity change, negative = inhibition” value is -0.506%.

`O=C(Nc1ccc(N2CCOCC2)c(Cl)c1)c1cccc(F)c1`: the “activity change, negative = inhibition” value is -0.402%.

`Cc1ccc2nc(NC(=O)CSCC(=O)OCC(=O)c3ccccc3)sc2c1`: the “activity change, negative = inhibition” value was 2.77%.

For `O=C(O)c1ccc(N/N=C/c2ccc3nccnc3c2)cc1`, the “activity change, negative = inhibition” value is -31.8%.

For the molecule `Clc1nccnc1N/N=C/c1ccc(Br)cc1`, the “activity change, negative = inhibition” value was -22.2%.

As to `CCSC1(SCC)N=C(N)C2(C#N)C(c3ccc(F)cc3)C12C#N` (stereo not given), the “activity change, negative = inhibition” value was -37.6%.

On to `O=C(COC(=O)c1ccc[nH]c1=O)Nc1ccc(N2CCCCC2)cc1`, for which the “activity change, negative = inhibition” value was -7.21%.

In the case of `CCOc1ccc(-c2nnc(-c3cccs3)o2)cc1OCC`, the “activity change, negative = inhibition” value is 10.4%.

Take `CCOC(=O)C1(Cc2cccc(OC)c2)CCCN(C(=O)CSC)C1` (stereo not given): the “activity change, negative = inhibition” value was 9.78%.

As to `CCOc1ccc(NC(=O)CCC(=O)N/N=C/c2ccc([N+](=O)[O-])s2)cc1`, the “activity change, negative = inhibition” value was -32.1%.

Consider `N/C(=N\OC(=O)c1cccc(F)c1)c1cccc([N+](=O)[O-])c1`, for which the “activity change, negative = inhibition” value is 14.9%.

Take `O=C(/C=C\c1ccccc1)NCC(=O)N/N=C/c1ccc(O)cc1O`: the “activity change, negative = inhibition” value is 0.032%.

For the molecule `O=C(Cc1ccccc1)NCC(=O)N/N=C/c1ccc([N+](=O)[O-])s1`, the “activity change, negative = inhibition” value was -16.7%.

In the case of `Cc1onc(-c2ccccc2)c1C(=O)N/N=C/c1ccc([N+](=O)[O-])s1`, the “activity change, negative = inhibition” value is -49.8%.

Consider `COc1ccc(NC(C)C(=O)N/N=C/c2ccc([N+](=O)[O-])s2)cc1` (stereo not given), for which the “activity change, negative = inhibition” value was -67.8%.

Take `COc1ccc(-c2csc(N(C)C(=O)c3ccco3)n2)cc1`: the “activity change, negative = inhibition” value was -12.4%.

Consider `COCCn1c(C)cc(C(=O)COC(=O)c2ccccc2Br)c1C`, for which the “activity change, negative = inhibition” value was -0.877%.

Turning to `CC(/C=C1\SC(=O)N(CCCC(=O)O)C1=O)=C\c1ccccc1`, the “activity change, negative = inhibition” value is 0.09%.

Turning to `CCN(Cc1ccc(OC)c(F)c1)C(=O)CCl`, the “activity change, negative = inhibition” value is -27.4%.

For the molecule `c1ccc(OCc2nc3ccccc3[nH]2)cc1`, the “activity change, negative = inhibition” value was -10.5%.

Take `Cc1cc(C=C2C(=O)c3ccccc3C2=O)c(C)n1-c1ccccc1`: the “activity change, negative = inhibition” value is -0.523%.

For `COc1cccc2c1C(=O)C=C(C)C2=O`, the “activity change, negative = inhibition” value is -32.2%.

For `N#CC1=C(c2ccccc2)/C(=C/c2ccccc2)OC1=O`, the “activity change, negative = inhibition” value was -12%.

For the molecule `O=C(O)c1ccccc1C(=O)Nc1ccc(Oc2cccc3ccccc23)cc1`, the “activity change, negative = inhibition” value is 8.02%.

On to `Cc1ccc(N2C(=O)c3ccc(N)cc3C2=O)cc1C`, for which the “activity change, negative = inhibition” value was 1.99%.

As to `COc1ccc(/C=N/Nc2cc(C)nc(-n3nc(C)cc3C)n2)c(OC)c1`, the “activity change, negative = inhibition” value was -34.1%.

With `O=C1CCC2S/C(=C/Nc3ccc(C(F)(F)F)cc3)C(=O)N12` (stereo not given), the “activity change, negative = inhibition” value was 5.58%.

For the molecule `Cc1nc(C)c(C(=O)N/N=C/c2cc(Br)ccc2O)s1`, the “activity change, negative = inhibition” value was -24.3%.

As to `CC(C)C(=O)NC(c1ccco1)c1ccc2cccnc2c1O` (stereo not given), the “activity change, negative = inhibition” value is -26.1%.

As for `C=CCn1c(C)cc(C2=NNC(=NC(C)(C)C)SC2)c1C`, the “activity change, negative = inhibition” value was -17%.

Consider `C=CCN=C1NN=C(c2ccc3c(c2)OCCO3)CS1`, for which the “activity change, negative = inhibition” value was -32.5%.

In the case of `COc1ccccc1NC(=O)c1cnc(SCC(=O)NCC2CCCO2)n(C)c1=O` (stereo not given), the “activity change, negative = inhibition” value was -12%.

For `Cc1nc(Sc2nnnn2C)c2c3c(sc2n1)CCC3`, the “activity change, negative = inhibition” value is -12.1%.
